Wnt bcat act: activators of Wnt/beta-catenin signaling | activation, % at 9.35 µM | Wnt/beta-catenin reporter cell assay, activator, plate reader | actives 1.2% (n = 300,000); in the data active = activation above about 30%, passing the limit was not always enough; inconclusive = no clear call, values can overlap the other calls;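 also: 0% = neutral control wells and 100% = positive control wells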
MITF TRPM1 HTS: MITF TRPM1 promoter activation in melanoma cells; SK-MEL-5 TRPM1-promoter luciferase, 24 h; % of positive control, neutral wells = 0; activation, % at 12.5 µM; actives 0.75% (n = 300,000); AID 588334;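 active = mean activation of at least 80% with every replicate also reaching 80%; inconclusive = mean reaches 80% but some replicate falls short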;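 also: 0% = neutral control wells and 100% = parthenolide positive control wells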
HSF1 inhib: HSF1 inhibition | NIH3T3-HGL HSE-luciferase, MG132-induced, luminescence 8 h; active compounds read low | activity change, negative = inhibition, % at 7.5 µM (by protocol) | actives 0.77% (n = 300,000) | AID 2098;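 active = more than half of replicate wells show activity change below -50%, luminescence cut by over half; inconclusive = some wells, but at most half, below -50%; inactive = no replicate well below -50%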;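 also: luciferase reports HSF-1 transcriptional activity via heat shock element; 0% = median of DMSO wells and -100% = zero luminescence signal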
esBAF inh: inhibitors of esBAF chromatin remodeling in mouse ES cells; Bmi1-luciferase knock-in reporter, 24 h; 100% = twice the neutral-well signal; reporter increase, % at 12.5 µM; actives 2% (n = 350,000); AID 602393; in the data active = activation above about 40%; inconclusive = no clear call, values can overlap the other calls;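 also: 0% = median of the plate's neutral control wells and 100% = double that signal; a rise in the Bmi1 reporter signal indicates esBAF inhibition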
HSF-1 act: increases HSF-1 driven luciferase reporter signal; NIH3T3-HGL HSF-1 luciferase reporter, MG132, 8 h; 100% = twice DMSO control signal; activation, % at 9 µM; actives 1.7% (n = 300,000); AID 504408;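 active = mean replicate activation of at least 50% with a set share of replicates each reaching 50%; inconclusive = only one of those two conditions met; inactive = mean below 50% and too few replicates reaching it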;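 also: 0% = median of the neutral control wells and 100% = twice that signal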
Starred values were filed as active, the others as inactive; i = inactive; ? = inconclusive; . = no result shown. This is a sample that favours compounds with a hit; in the whole collection about 3.9% have one here.

SMILES	Wnt bcat act	MITF TRPM1 HTS	HSF1 inhib	esBAF inh	HSF-1 act
O=C(COC(=O)c1cncc(Br)c1)NCc1ccc(Cl)cc1	-6	-4	-17	-8	-22
Clc1ccc(SCc2cn3ccccc3n2)cc1	16	?	57	.	78*
C[C@@H]1CCCCO[C@H](CN(C)S(=O)(=O)c2ccc(F)cc2)[C@H](C)CN([C@@H](C)CO)C(=O)c2cc(NC(=O)Nc3ccc4c(c3)OCO4)ccc2O1	.	.	.	3	.
C[C@@H]1CN([C@H](C)CO)C(=O)c2cc(NC(=O)C3CCCCC3)ccc2O[C@@H]1CN(C)S(=O)(=O)c1ccccc1	.	.	.	-5	.
C[C@H](CO)N1C[C@H](C)[C@H](CN(C)Cc2ccc(F)cc2)Oc2ncc(-c3ccc(F)cc3)cc2C1=O	.	.	.	-1	.
O=C(CSc1nc2ccccc2o1)Nc1nc(-c2ccccc2)cs1	.	36	-56*	-13	-60
O=C(Nc1ccc2c(c1)nc1n2CCOC1)C1CCCCC1	.	.	3	53*	22
O=C(CNC(=O)c1ccc(F)cc1)c1ccc(Cl)cc1	19	54	13	53*	28
Cc1cc(C(=O)OCC(N)=O)c(C)n1-c1ccccc1	3	8	13	.	42
COc1ccc(C(=O)CC(=O)C(=O)NCCc2cccc(C)c2)cc1	.	-7	39	.	70*
COc1ccc2oc(C(=O)Nc3ccc(C)cn3)c(C)c2c1	38*	76	19	?	39
Cc1ccc(N=Nc2c(N)n(-c3ccccc3)[nH]c2=O)cc1	.	78	12	42*	37
CS(=O)(=O)Nc1ccc2c(c1)[C@@H]1C[C@H](CC(=O)N3CCOCC3)O[C@H](CO)[C@@H]1O2	.	.	.	-4	.
Cc1ccc(C2C(=O)N(C3CCCC3)CC(=O)N2C2CCCCC2)cc1 (configuration not stated)	.	11	1	-8	5
CO[C@@H]1CN(C)C(=O)c2cc(NC(C)=O)ccc2OC[C@@H](C)N(CC2CCCCC2)C[C@@H]1C	.	.	.	3	.
CCOc1ccc(N=c2scc(-c3ccccc3)n2CCO)cc1	12	29	8	45*	27
C[C@@H]1CN([C@H](C)CO)C(=O)c2cccc(NS(=O)(=O)c3cccs3)c2O[C@@H]1CN(C)C(=O)Nc1ccccc1	.	.	.	-3	.
CCCCC(=O)Nc1cccc(NC(=O)c2ccc(Br)cc2)c1	.	9	6	9	-10
Cc1ccc(NC(=O)c2ccc(OC(=O)COc3ccc(Cl)cc3C)cc2)cc1	-2	?	31	.	59*
Cc1ccc(C(=O)c2sc3nc4c(cc3c2N)CCC4)cc1	33*	125*	17	.	23
CCCSc1nsc(NC(=O)Nc2ccc(F)cc2F)n1	16	.	53	6	68*
CCN(CC)CCCn1c(=S)[nH]c2ncccc2c1=O	1	4	16	9	62*
O=C(CSc1nnc(-c2cccnc2)o1)Nc1ccccc1Br	2	.	-2	19	-19
Cc1cccc(Nc2nc(-c3ccc(F)cc3)cs2)n1	19	.	22	?	42
COc1ccc(NC(=O)N(C)C[C@H]2OCCCC[C@H](C)Oc3ccc(NC(=O)Nc4ccc(F)cc4)cc3C(=O)N([C@H](C)CO)C[C@@H]2C)cc1	.	.	.	-1	.
SMILES	Wnt bcat act	MITF TRPM1 HTS	HSF1 inhib	esBAF inh	HSF-1 act
COC(=O)c1ccccc1NC(=S)N(Cc1ccc2c(c1)OCO2)Cc1cc2ccc(OC)cc2[nH]c1=O	-12	5	50	-6	90*
CCOc1ccc(S(=O)(=O)n2cc(-c3ccc(F)cc3)c(N)n2)cc1	-2	9	6	15	14
Nc1nc(NCCO)nc(NC2CCCCC2)c1[N+](=O)[O-]	4	14	-69*	6	-73
Cn1cccc1C(=O)Nc1ccc(N2CCOCC2)cc1	38*	33	.	-22	.
CN1C(=O)c2cc(NC(=O)C3CCOCC3)ccc2OC[C@H]2O[C@@H](CC(=O)NCc3ccccc3F)CC[C@H]21	.	.	.	5	.
COCC(=O)Nc1ccc2c(c1)C(=O)N(C)C[C@@H](OC)[C@H](C)CN(CCC(F)(F)F)[C@@H](C)CO2	.	.	.	-3	.
O=C(Nc1ccc(-c2nnc3n2CCCCC3)cc1)c1ccco1	0	7	-11	.	5
CCC(=O)N1[C@H](CO)[C@H]2c3ccccc3N(S(=O)(=O)c3ccccc3F)C[C@H]21	.	.	.	-5	.
N#C/C(=C\C=C\c1ccccc1[N+](=O)[O-])C(=O)NC1CCCCC1	.	-71	34	9	82*
Cc1cccc(-n2cnc(C(=O)NC3CCCCCC3)c2)n1	.	?	16	68*	27
CCOC(=O)C1CCCN(CCC(=O)Nc2ccc(C)c(C)c2)C1 (configuration not stated)	0	-5	2	-1	3
COc1ccc(C2=Nn3c(nnc3-c3ccccc3F)SC2)cc1OC1CCCC1	36*	3	.	11	.
COC(=O)Cc1ccc(NC(=O)c2ccc(C)c(C)c2)cc1	23	?	39	14	71*
O=C(Nc1ccc(F)cc1)c1ccccc1NC(=O)C1CCCCC1C(=O)O (configuration not stated)	5	.	.	9	.
Cc1noc(C)c1S(=O)(=O)Nc1ccc2c(c1)C(=O)N([C@H](C)CO)C[C@H](C)[C@@H](CN(C)C(=O)Nc1ccc(F)cc1)OCCCC[C@@H](C)O2	.	.	.	-3	.
N/C(=N\OC(=O)c1cccc(F)c1)c1ccccn1	7	17	-13	-58	1
COc1ccc(Cl)cc1NC(=O)CSc1nc2ccsc2c(=O)n1CC1CCC(C(=O)O)CC1 (configuration not stated)	1	-10	-60*	-9	-69
CN(C(=O)COC(=O)c1cccc(Cl)c1)C1CCS(=O)(=O)C1 (configuration not stated)	-1	7	.	1	.
CCCNC(=O)N[C@@H]1CC[C@H](CC(=O)NC2CCC2)O[C@H]1CO	.	.	.	3	.
CC(=O)c1sc(NC(=O)c2ccc(Cl)cc2)nc1C	-2	89*	0	51*	14
Nc1cc(C(=O)OCC(=O)c2ccc(CC(=O)N3CCOCC3)s2)ccc1Cl	0	-5	.	1	.
CCC(=O)Nc1cccc(NC(=S)NC(=O)c2ccc(Cl)cc2)c1	-3	54	17	61*	64*
COc1ccc(C(=O)Nc2nc3ccccc3s2)c(OC)c1	-9	.	-93*	-85	-93
CC1CN(CCC(=O)Nc2ccc3c(c2)OCO3)CC(C)O1 (configuration not stated)	.	16	-9	2	0
C[C@H](CO)N1C[C@H](C)[C@@H](CN(C)Cc2ccccc2)Oc2ncc(C3=CCCCC3)cc2C1=O	.	.	.	1	.
Cc1cc(S(=O)(=O)c2ccc([N+](=O)[O-])cn2)ccc1Br	0	-89	9	.	34
O=C(NCCc1cccs1)c1ccc(Cl)c(Cl)c1	37*	94*	27	.	39
Cc1ccsc1/C=N/Nc1nc2ccccc2[nH]1	115*	48	i	.	803*

Compound activity as filed in PubChem BioAssay.
